What all share (test): DAPPL (digital affinity profiling via proximity ligation, sequencing); 10 mM Tris-HCl pH 7.5, 50 mM NaCl, 1 mM DTT, 4% glycerol, room temperature, 30 min; GST-TFs on glutathione beads, 16-mer random dsDNA library, 0.1% formaldehyde crosslink after washing; high values mean tight binding
What all share (settings): protein: recombinant; tags: N-terminal GST; dsDNA, one strand shown

The target in one assay is T1, FLI1 (Homo sapiens, UniProt Q01543 1-452).
T1 sequence: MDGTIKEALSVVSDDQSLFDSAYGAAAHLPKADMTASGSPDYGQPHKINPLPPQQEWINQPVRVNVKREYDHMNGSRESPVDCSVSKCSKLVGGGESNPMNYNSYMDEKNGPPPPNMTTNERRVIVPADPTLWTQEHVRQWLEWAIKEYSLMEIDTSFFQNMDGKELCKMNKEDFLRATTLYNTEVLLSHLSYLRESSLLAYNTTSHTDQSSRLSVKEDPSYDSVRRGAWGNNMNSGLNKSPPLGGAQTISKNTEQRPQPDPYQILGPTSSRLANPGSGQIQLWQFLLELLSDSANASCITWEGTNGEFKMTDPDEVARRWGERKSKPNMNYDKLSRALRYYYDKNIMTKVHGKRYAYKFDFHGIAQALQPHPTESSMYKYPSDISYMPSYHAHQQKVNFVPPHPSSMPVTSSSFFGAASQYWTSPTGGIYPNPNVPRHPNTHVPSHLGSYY
In short, it runs like this:
(§1)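 Sequencing on an Illumina NextSeq500 followed washing, crosslinking with 0.1% formaldehyde, proximity ligation (BsaI/T4 ligase, 1 h, 37 °C) and PCR amplification of pools that had been incubated for 30 min at room temperature with 200 nmole of a random double-stranded 16-mer DNA library in Tris/NaCl/DTT/glycerol buffer. Each pool held DNA-barcoded human transcription factors, expressed in yeast as GST fusions and captured on glutathione beads, plus a tag-only sample. Binding signal is a hexamer's read frequency for a factor divided by its frequency in the tag-only sample.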

For another assay, the target named is T2, ELK1 (Homo sapiens, UniProt P19419 1-428).
T2 sequence: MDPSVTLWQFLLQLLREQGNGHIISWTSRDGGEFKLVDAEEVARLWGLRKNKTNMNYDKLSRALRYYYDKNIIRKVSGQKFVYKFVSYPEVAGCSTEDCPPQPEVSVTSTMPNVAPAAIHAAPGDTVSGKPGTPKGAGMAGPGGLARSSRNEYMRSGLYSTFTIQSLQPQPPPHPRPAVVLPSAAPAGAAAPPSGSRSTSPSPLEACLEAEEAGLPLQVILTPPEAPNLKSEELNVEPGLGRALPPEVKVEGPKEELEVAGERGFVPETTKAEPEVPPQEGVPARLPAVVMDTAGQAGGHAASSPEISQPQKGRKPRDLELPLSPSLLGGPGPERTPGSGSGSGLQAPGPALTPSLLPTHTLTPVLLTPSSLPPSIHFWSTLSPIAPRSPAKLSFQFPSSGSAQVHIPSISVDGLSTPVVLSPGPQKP
In short, it runs like this: as §1

The target in a further assay is T3, ERG (Homo sapiens, UniProt P11308 1-479).
T3 sequence: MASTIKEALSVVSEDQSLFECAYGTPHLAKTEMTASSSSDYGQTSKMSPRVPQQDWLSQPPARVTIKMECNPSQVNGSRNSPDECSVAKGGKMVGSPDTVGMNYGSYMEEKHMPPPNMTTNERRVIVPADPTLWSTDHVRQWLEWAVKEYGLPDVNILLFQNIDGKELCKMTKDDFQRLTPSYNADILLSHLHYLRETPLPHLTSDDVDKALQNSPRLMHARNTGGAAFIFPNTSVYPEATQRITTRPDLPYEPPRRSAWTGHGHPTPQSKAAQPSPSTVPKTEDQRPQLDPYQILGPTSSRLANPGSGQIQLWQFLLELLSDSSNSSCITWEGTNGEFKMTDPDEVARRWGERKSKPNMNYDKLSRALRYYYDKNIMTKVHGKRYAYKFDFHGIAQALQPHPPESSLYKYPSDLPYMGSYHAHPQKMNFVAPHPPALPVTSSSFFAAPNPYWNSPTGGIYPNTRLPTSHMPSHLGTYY
In short, it runs like this:
as §1

The target of the next assay is ELF1 (Homo sapiens, UniProt P32519 1-619). The procedure, abridged:
as §1

A further assay addresses T4, EHF (Homo sapiens, UniProt Q9NZC4 1-300).
T4 sequence: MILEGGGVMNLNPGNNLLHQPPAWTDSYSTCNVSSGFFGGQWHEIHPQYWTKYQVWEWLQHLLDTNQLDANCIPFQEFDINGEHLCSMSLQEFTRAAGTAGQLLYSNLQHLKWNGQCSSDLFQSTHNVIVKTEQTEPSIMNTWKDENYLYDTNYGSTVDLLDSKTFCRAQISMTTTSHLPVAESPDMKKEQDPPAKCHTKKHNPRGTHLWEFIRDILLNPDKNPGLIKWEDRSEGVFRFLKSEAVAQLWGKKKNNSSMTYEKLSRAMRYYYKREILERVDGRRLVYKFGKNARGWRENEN
The procedure, abridged:
as §1

The target in the next assay is SPI1 (Homo sapiens, UniProt P17947 1-270). In short, it runs like this: as §1
In the next assay the target is SPIB (Homo sapiens, UniProt Q01892 1-262). In short, it runs like this: as §1
SPIB, sequence (Q01892 whole entry): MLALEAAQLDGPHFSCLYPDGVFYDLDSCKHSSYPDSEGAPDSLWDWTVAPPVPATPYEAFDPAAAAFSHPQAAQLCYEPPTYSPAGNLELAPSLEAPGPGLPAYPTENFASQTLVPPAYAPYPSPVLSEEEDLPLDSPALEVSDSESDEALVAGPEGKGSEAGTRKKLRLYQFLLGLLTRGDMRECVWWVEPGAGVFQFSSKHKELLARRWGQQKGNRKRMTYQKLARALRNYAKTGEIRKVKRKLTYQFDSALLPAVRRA
A further assay deals with T5, ELK3 (Homo sapiens, UniProt P41970 1-407).
T5 sequence: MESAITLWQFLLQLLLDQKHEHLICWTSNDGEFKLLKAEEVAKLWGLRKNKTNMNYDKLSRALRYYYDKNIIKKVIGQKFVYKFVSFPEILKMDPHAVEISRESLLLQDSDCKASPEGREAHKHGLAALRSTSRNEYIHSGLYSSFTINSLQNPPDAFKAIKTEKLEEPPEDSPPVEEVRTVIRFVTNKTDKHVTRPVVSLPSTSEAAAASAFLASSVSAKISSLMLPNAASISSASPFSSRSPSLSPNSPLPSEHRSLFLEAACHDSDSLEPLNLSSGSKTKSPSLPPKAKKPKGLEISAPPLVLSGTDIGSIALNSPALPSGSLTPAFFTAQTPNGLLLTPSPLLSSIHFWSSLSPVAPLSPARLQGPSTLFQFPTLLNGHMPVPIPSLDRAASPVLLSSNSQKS
In short, it runs like this: as §1

The target in the next assay is T6, FEV (Homo sapiens, UniProt Q99581 1-238).
T6 sequence: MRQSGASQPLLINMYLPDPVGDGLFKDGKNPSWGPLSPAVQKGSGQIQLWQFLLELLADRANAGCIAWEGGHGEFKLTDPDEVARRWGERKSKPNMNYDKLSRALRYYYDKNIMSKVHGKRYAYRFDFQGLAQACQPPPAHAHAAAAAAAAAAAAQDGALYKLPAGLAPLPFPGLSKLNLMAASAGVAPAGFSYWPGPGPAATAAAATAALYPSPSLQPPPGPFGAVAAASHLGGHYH
In short, it runs like this:
as §1

In the next assay the target is ETV5 (Homo sapiens, UniProt P41161 1-510). In short, it runs like this: as §1
ETV5, sequence (P41161 whole entry): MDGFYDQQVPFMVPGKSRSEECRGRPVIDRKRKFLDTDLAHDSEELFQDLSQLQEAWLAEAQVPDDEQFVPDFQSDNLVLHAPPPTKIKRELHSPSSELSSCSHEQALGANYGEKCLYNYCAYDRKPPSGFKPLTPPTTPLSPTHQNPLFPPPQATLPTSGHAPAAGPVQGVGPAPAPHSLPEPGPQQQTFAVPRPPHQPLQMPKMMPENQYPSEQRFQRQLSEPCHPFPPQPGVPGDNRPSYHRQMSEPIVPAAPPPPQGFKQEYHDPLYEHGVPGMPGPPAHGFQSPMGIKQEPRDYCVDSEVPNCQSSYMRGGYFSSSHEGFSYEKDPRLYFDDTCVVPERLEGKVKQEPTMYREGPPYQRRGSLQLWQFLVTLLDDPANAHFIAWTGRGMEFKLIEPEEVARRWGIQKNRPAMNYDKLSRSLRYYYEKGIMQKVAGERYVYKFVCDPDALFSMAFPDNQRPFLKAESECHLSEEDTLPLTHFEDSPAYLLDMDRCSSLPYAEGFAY
The next assay deals with T7, SPIC (Homo sapiens, UniProt Q8N5J4 1-248).
T7 sequence: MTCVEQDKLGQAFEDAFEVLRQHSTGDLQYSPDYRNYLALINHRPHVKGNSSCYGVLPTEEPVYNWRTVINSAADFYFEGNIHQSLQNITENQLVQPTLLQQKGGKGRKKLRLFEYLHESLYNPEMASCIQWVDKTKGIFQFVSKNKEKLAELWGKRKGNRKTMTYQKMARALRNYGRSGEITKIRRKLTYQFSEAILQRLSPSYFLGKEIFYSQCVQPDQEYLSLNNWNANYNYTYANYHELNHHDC
In short, it runs like this:
as §1

For a further assay, the target named is ELF4 (Homo sapiens, UniProt Q99607 1-663). In short, it runs like this: as §1
ELF4, sequence (Q99607 whole entry): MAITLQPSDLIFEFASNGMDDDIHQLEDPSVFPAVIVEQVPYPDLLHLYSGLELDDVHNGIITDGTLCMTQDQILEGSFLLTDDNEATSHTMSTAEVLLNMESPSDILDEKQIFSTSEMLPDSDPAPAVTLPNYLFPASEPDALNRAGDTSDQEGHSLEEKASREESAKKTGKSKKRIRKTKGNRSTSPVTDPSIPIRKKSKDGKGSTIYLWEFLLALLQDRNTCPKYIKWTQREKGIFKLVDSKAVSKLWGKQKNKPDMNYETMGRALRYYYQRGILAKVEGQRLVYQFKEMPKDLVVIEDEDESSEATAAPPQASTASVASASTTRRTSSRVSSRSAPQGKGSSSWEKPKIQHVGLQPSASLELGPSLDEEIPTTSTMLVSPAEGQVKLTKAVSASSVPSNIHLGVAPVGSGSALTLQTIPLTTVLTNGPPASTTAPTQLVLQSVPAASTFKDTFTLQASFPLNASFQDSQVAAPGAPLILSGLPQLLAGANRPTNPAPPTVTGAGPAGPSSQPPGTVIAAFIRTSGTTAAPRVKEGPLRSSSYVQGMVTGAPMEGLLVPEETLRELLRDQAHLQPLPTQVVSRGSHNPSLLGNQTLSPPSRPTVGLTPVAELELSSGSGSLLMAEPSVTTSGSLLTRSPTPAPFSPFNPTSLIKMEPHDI
Another assay deals with T8, ELK4 (Homo sapiens, UniProt P28324-2 1-405).
T8 sequence: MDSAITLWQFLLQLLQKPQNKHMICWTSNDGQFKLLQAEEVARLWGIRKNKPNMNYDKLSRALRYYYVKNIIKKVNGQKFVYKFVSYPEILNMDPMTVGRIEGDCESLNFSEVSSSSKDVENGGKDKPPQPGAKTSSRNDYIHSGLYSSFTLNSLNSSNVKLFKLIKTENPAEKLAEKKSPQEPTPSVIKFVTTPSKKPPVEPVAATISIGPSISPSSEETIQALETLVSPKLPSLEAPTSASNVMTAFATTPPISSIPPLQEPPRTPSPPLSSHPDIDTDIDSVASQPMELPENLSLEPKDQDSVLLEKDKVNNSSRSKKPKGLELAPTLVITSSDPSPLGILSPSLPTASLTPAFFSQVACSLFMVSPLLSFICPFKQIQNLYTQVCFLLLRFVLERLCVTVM
The procedure, abridged: as §1

Another assay has as its target T9, ETV2 (Homo sapiens, UniProt O00321 1-342).
T9 sequence: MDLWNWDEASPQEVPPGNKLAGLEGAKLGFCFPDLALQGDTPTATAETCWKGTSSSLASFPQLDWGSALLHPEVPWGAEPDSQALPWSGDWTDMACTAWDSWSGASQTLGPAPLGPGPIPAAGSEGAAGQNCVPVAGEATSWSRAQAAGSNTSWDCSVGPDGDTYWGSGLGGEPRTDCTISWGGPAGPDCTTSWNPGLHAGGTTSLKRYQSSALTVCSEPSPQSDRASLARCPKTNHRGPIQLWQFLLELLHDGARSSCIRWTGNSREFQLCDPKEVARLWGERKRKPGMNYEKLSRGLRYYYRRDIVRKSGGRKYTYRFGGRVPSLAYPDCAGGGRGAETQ
In short, it runs like this: as §1

The next assay has as its target T10, ELF3 (Homo sapiens, UniProt P78545 1-371).
T10 sequence: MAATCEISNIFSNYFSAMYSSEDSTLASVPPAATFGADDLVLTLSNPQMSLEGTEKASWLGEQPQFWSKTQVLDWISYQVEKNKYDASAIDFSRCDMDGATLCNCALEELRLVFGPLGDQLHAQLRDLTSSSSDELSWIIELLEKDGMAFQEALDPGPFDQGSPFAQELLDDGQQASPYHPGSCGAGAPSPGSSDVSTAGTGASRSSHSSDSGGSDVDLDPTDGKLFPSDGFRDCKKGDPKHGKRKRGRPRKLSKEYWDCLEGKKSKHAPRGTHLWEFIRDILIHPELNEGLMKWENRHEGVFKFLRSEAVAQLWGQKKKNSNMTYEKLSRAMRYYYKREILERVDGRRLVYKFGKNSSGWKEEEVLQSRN
The procedure, abridged:
as §1

In the next assay the target is ETV1 (Homo sapiens, UniProt P50549 1-477). The procedure, abridged: as §1
ETV1, sequence (P50549 whole entry): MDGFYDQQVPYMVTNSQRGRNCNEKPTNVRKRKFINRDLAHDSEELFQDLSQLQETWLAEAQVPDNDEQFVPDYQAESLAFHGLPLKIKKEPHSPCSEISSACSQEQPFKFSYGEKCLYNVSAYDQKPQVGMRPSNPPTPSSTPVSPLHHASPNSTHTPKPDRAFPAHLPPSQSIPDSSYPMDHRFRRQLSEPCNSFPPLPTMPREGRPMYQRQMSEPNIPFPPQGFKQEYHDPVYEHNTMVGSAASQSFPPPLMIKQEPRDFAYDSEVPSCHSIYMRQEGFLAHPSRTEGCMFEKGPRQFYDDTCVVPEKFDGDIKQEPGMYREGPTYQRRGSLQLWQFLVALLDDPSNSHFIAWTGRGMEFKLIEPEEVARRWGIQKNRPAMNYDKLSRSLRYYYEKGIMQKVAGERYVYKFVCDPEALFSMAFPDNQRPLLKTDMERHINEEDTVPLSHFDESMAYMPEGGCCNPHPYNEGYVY
The target in another assay is T11, GABPA (Homo sapiens, UniProt Q06546 1-454).
T11 sequence: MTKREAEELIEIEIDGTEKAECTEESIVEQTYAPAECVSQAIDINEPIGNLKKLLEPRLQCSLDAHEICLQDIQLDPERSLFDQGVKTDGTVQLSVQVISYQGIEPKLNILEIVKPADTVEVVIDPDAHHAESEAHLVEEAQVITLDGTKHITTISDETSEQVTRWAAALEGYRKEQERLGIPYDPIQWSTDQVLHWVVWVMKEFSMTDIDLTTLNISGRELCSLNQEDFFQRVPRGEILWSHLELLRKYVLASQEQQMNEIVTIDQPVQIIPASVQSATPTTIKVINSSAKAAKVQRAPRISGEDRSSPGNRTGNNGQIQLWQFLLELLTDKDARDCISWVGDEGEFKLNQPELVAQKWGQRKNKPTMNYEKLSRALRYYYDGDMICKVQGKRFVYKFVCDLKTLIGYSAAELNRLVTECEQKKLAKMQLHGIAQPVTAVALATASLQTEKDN
In short, it runs like this:
as §1

ELF1, sequence (P32519 whole entry): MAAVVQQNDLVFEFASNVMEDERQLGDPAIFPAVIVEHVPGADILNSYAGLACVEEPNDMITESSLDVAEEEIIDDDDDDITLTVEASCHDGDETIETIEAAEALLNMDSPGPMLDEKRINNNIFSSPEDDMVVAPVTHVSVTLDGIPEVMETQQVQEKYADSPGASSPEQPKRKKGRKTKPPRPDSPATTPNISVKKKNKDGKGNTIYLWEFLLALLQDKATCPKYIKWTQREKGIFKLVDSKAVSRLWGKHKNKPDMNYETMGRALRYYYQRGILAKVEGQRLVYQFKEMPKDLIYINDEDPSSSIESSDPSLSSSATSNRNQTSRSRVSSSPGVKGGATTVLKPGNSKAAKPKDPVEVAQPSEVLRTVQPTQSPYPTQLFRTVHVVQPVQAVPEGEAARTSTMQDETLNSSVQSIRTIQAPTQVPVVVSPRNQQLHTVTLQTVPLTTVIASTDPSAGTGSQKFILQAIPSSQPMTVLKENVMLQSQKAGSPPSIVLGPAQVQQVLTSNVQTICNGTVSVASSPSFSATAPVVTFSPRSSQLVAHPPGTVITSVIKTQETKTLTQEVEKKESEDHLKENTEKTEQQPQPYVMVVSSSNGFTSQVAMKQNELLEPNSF

For CCGCGC, the binding signal with FLI1 was 1.12 fold enrichment (6-mer frequency, TF over GST control); with ELK1, 1.16 fold enrichment (6-mer frequency, TF over GST control); with ERG, 1.2 fold enrichment (6-mer frequency, TF over GST control); with ELF1, 1.18 fold enrichment (6-mer frequency, TF over GST control); with EHF, 1.05 fold enrichment (6-mer frequency, TF over GST control); in the assay with SPI1 it was 1.14 fold enrichment (6-mer frequency, TF over GST control). The binding signal with SPIB was 1.24 fold enrichment (6-mer frequency, TF over GST control); in the assay with ELK3, 1.24 fold enrichment (6-mer frequency, TF over GST control); with FEV, 1.11 fold enrichment (6-mer frequency, TF over GST control); in the assay with ETV5, 1.21 fold enrichment (6-mer frequency, TF over GST control); with SPIC, 1.41 fold enrichment (6-mer frequency, TF over GST control); with ELF4, 1.07 fold enrichment (6-mer frequency, TF over GST control). In addition, the binding signal is 1.35 fold enrichment (6-mer frequency, TF over GST control) in the assay with ELK4; 1.29 fold enrichment (6-mer frequency, TF over GST control) with ETV2; 1.01 fold enrichment (6-mer frequency, TF over GST control) in the assay with ELF3; 1.06 fold enrichment (6-mer frequency, TF over GST control) in the assay with ETV1.

On to TAGGTC, for which the binding signal with FLI1 was 1.06 fold enrichment (6-mer frequency, TF over GST control); in the assay with ELK1, 1.03 fold enrichment (6-mer frequency, TF over GST control); with GABPA, 1.1 fold enrichment (6-mer frequency, TF over GST control); with ERG it was 1.03 fold enrichment (6-mer frequency, TF over GST control); in the assay with ELF1, 1.01 fold enrichment (6-mer frequency, TF over GST control); in the assay with SPIB it was 1.01 fold enrichment (6-mer frequency, TF over GST control). In addition, the binding signal was 1.08 fold enrichment (6-mer frequency, TF over GST control) with ELK3; 1.06 fold enrichment (6-mer frequency, TF over GST control) in the assay with ETV5; 1.11 fold enrichment (6-mer frequency, TF over GST control) in the assay with SPIC; 1.02 fold enrichment (6-mer frequency, TF over GST control) with ELF4; 1.11 fold enrichment (6-mer frequency, TF over GST control) in the assay with ELK4; 1.14 fold enrichment (6-mer frequency, TF over GST control) with ETV2. Further, the binding signal was 1.06 fold enrichment (6-mer frequency, TF over GST control) in the assay with ELF3 and 1.01 fold enrichment (6-mer frequency, TF over GST control) with ETV1.

Source of the values: paper PMC7862700, “An all-to-all approach to the identification of sequence-specific readers for epigenetic DNA modifications on cytosine”.
